This is an account of results in paper PMC7862700, “An all-to-all approach to the identification of sequence-specific readers for epigenetic DNA modifications on cytosine”.

What all share (test): DAPPL (digital affinity profiling via proximity ligation, sequencing); 10 mM Tris-HCl pH 7.5, 50 mM NaCl, 1 mM DTT, 4% glycerol, room temperature, 30 min; GST-TFs on glutathione beads, 16-mer random dsDNA library, 0.1% formaldehyde crosslink after washing; high values mean tight binding
One test addresses T1, FEV (Homo sapiens, UniProt Q99581 1-238).
T1 sequence: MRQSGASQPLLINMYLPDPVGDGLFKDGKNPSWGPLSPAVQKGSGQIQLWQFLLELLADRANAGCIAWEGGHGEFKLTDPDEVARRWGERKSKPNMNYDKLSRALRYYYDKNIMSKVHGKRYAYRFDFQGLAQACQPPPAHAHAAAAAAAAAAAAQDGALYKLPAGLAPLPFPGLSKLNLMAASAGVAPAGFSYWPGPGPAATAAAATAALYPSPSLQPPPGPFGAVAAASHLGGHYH
To be noted: protein: recombinant; tags: N-terminal GST; dsDNA, one strand shown. The method in brief:
(§1)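 Human transcription factors fused to GST were expressed in yeast, captured on glutathione beads, given DNA barcodes and pooled with a GST-only negative control. Pools were incubated with 200 nmole of a 16-mer random double-stranded DNA library in Tris/NaCl/DTT/glycerol buffer at room temperature for 30 min. They were then washed, crosslinked with 0.1% formaldehyde, proximity-ligated (BsaI/T4 ligase, 1 h, 37 °C), PCR-amplified and sequenced on an Illumina NextSeq500. Binding signal is each 6-mer's read frequency for a factor divided by its frequency for the GST control.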

For another test, the target named is ETV5 (Homo sapiens, UniProt P41161 1-510). Conditions: protein: recombinant; tags: N-terminal GST; dsDNA, one strand shown. The method in brief: as §1
The target in another test is HSF1 (Homo sapiens, UniProt Q00613 1-529). To be noted: protein: recombinant; tags: N-terminal GST; chain copies: 3; dsDNA, one strand shown. The method in brief: as §1
For another test, the target named is T2, SPIC (Homo sapiens, UniProt Q8N5J4 1-248).
T2 sequence: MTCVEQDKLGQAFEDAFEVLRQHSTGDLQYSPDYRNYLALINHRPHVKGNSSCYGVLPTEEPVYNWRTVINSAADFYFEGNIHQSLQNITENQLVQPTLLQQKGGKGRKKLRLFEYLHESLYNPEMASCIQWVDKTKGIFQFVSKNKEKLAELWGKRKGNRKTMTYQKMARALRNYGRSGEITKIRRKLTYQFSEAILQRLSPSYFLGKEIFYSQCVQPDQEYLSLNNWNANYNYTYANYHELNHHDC
To be noted: protein: recombinant; tags: N-terminal GST; dsDNA, one strand shown. The method in brief:
as §1

The target in the next test is ELF4 (Homo sapiens, UniProt Q99607 1-663). Conditions: protein: recombinant; tags: N-terminal GST; dsDNA, one strand shown. The method, boiled down: as §1
The target in a further test is T3, ELK4 (Homo sapiens, UniProt P28324-2 1-405).
T3 sequence: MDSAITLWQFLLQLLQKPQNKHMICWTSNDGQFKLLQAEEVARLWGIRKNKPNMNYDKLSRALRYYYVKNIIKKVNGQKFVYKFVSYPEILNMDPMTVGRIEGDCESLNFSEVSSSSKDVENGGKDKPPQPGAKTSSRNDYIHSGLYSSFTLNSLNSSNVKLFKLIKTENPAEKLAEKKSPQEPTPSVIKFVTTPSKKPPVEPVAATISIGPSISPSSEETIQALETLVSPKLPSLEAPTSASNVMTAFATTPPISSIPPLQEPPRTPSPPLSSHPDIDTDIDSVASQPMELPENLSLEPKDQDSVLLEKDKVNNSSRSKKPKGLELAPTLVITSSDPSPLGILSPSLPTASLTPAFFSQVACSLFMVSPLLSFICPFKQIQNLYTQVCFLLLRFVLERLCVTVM
To be noted: protein: recombinant; tags: N-terminal GST; dsDNA, one strand shown. The method, boiled down: as §1

Another test has as its target T4, ETV2 (Homo sapiens, UniProt O00321 1-342).
T4 sequence: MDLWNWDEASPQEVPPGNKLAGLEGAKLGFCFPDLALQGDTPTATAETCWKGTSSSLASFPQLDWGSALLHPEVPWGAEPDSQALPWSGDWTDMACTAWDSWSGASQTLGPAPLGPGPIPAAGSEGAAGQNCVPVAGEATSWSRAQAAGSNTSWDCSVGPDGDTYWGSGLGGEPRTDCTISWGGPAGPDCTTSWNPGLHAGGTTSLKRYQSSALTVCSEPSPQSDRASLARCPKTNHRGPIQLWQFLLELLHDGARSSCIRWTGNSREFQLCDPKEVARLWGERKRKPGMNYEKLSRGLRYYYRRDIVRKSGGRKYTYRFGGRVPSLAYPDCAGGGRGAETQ
To be noted: protein: recombinant; tags: N-terminal GST; dsDNA, one strand shown. The method, boiled down: as §1

Another test deals with T5, ELF3 (Homo sapiens, UniProt P78545 1-371).
T5 sequence: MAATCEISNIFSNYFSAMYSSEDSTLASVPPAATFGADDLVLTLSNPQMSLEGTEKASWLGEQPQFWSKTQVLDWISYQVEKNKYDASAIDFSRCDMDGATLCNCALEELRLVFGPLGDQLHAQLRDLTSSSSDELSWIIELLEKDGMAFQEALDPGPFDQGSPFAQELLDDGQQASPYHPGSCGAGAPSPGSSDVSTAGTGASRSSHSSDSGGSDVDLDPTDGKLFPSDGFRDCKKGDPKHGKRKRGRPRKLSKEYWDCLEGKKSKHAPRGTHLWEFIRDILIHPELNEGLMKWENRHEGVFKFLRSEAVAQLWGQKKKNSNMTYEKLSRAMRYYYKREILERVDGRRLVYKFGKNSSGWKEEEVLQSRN
Conditions: protein: recombinant; tags: N-terminal GST; dsDNA, one strand shown. The method in brief:
as §1

A further test addresses CRX (Homo sapiens, UniProt O43186 1-299). Conditions: protein: recombinant; tags: N-terminal GST; dsDNA, one strand shown. The method in brief: as §1
In the next test the target is ETV1 (Homo sapiens, UniProt P50549 1-477). To be noted: protein: recombinant; tags: N-terminal GST; dsDNA, one strand shown. The method, boiled down: as §1
The target in another test is T6, ERF (Homo sapiens, UniProt P50548 1-548).
T6 sequence: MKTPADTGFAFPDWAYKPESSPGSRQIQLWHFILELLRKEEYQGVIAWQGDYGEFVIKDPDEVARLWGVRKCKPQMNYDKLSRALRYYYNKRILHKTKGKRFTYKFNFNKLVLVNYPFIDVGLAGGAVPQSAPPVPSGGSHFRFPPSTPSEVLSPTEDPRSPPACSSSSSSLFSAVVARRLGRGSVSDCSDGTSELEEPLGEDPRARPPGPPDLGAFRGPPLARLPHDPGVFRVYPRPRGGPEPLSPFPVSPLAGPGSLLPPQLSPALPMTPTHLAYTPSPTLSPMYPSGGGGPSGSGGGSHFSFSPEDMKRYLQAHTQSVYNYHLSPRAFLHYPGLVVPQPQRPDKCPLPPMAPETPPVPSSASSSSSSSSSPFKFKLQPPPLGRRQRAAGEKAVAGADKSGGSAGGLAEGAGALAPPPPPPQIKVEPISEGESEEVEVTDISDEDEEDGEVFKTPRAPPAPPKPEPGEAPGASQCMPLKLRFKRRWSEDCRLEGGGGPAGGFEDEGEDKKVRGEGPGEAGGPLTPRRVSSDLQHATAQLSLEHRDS
Conditions: protein: recombinant; tags: N-terminal GST; dsDNA, one strand shown. The method, boiled down: as §1

The next test concerns the target T7, ETV3L (Homo sapiens, UniProt Q6ZN32 1-361).
T7 sequence: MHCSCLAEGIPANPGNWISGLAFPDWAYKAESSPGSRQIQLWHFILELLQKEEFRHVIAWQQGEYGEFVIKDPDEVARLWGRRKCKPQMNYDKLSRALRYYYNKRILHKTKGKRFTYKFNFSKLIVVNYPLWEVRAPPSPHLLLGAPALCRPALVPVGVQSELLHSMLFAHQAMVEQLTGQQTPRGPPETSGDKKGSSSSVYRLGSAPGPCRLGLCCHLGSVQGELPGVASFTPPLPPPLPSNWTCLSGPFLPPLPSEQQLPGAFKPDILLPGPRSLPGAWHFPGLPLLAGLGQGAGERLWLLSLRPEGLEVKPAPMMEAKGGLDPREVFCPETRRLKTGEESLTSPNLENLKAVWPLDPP
Conditions: protein: recombinant; tags: N-terminal GST; dsDNA, one strand shown. The method in brief:
as §1

Another test deals with T8, ETS2 (Homo sapiens, UniProt P15036 1-469).
T8 sequence: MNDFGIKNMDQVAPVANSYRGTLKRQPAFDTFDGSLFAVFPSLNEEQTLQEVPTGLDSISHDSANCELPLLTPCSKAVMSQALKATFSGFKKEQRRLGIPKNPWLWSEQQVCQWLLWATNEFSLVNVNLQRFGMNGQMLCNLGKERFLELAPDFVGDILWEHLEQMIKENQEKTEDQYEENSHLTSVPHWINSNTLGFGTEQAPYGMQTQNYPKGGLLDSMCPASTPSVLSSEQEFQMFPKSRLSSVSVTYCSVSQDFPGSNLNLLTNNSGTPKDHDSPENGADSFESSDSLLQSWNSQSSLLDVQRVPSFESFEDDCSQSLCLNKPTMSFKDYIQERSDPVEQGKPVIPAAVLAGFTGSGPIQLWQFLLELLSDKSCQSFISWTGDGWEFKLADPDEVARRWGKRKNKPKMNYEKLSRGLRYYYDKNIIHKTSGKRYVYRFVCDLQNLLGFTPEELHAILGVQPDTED
To be noted: protein: recombinant; tags: N-terminal GST; dsDNA, one strand shown. The method, boiled down:
as §1

A further test addresses T9, SPDEF (Homo sapiens, UniProt O95238 1-335).
T9 sequence: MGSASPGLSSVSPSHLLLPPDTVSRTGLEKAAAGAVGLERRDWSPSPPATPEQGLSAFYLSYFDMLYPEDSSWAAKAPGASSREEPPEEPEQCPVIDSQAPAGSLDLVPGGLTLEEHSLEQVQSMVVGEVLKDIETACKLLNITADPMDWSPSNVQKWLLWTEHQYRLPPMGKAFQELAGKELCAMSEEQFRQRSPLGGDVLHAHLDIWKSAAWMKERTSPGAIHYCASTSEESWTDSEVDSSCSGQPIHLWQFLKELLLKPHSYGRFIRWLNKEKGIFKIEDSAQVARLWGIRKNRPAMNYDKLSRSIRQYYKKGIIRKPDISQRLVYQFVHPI
Conditions: protein: recombinant; tags: N-terminal GST; dsDNA, one strand shown. The method in brief: as §1

The next test addresses T10, ETV7 (Homo sapiens, UniProt Q9Y603 1-341).
T10 sequence: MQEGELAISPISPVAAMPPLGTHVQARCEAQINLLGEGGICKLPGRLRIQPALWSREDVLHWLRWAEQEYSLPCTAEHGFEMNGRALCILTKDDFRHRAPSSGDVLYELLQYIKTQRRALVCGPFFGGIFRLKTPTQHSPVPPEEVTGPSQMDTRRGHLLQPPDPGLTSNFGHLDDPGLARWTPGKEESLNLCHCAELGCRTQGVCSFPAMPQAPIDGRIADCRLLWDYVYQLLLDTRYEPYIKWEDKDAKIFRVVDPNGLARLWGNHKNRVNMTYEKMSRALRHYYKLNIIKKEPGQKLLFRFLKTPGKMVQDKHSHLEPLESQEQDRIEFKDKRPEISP
To be noted: protein: recombinant; tags: N-terminal GST; dsDNA, one strand shown. The method, boiled down: as §1

A further test addresses T11, ELF5 (Homo sapiens, UniProt Q9UKW6-2 1-255).
T11 sequence: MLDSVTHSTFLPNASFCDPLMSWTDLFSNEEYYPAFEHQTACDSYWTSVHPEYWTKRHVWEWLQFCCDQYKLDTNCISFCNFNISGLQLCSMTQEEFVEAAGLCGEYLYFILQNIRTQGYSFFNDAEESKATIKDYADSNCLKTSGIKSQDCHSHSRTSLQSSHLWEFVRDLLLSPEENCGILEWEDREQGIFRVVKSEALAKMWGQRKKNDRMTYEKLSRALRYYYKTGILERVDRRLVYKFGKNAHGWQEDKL
To be noted: protein: recombinant; tags: N-terminal GST; dsDNA, one strand shown. The method, boiled down:
as §1

A further test has as its target T12, ETV3 (Homo sapiens, UniProt P41162-2 1-143).
T12 sequence: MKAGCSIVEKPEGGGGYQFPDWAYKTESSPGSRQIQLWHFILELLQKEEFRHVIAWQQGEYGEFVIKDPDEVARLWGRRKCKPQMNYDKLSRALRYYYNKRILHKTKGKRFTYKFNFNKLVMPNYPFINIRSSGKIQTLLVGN
To be noted: protein: recombinant; tags: N-terminal GST; dsDNA, one strand shown. The method in brief: as §1

The target in another test is ETV6 (Homo sapiens, UniProt P41212 1-452). Conditions: protein: recombinant; tags: N-terminal GST; dsDNA, one strand shown. The method, boiled down:
as §1

Chain of ETV1 (P50549 whole entry): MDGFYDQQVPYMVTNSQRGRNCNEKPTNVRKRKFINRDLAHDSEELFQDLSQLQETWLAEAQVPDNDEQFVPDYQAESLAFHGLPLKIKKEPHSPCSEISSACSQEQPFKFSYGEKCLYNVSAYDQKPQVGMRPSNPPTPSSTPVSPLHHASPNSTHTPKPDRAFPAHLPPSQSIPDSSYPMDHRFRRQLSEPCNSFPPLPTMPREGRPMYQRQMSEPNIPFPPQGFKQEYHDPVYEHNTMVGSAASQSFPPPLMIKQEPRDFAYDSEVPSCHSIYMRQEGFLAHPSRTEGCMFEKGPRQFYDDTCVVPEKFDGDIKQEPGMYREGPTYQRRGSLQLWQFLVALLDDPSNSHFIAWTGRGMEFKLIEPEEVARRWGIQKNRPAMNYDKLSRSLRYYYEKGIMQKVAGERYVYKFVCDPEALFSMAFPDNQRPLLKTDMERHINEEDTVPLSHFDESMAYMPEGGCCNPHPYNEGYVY
Chain of ETV5 (P41161 whole entry): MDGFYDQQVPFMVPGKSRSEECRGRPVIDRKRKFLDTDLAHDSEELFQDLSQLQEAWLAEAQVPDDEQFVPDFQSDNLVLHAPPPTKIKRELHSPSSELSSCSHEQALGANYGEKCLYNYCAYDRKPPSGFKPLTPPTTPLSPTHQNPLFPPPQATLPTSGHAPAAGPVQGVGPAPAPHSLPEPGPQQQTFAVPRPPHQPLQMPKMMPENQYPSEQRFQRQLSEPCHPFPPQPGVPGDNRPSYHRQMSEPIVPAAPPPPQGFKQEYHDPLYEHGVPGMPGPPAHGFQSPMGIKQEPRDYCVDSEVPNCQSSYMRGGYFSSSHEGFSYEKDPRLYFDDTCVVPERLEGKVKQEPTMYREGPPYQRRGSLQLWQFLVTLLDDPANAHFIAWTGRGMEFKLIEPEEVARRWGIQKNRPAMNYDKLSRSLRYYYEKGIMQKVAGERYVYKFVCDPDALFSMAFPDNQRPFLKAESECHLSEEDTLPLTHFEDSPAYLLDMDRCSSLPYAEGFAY
Chain of ELF4 (Q99607 whole entry): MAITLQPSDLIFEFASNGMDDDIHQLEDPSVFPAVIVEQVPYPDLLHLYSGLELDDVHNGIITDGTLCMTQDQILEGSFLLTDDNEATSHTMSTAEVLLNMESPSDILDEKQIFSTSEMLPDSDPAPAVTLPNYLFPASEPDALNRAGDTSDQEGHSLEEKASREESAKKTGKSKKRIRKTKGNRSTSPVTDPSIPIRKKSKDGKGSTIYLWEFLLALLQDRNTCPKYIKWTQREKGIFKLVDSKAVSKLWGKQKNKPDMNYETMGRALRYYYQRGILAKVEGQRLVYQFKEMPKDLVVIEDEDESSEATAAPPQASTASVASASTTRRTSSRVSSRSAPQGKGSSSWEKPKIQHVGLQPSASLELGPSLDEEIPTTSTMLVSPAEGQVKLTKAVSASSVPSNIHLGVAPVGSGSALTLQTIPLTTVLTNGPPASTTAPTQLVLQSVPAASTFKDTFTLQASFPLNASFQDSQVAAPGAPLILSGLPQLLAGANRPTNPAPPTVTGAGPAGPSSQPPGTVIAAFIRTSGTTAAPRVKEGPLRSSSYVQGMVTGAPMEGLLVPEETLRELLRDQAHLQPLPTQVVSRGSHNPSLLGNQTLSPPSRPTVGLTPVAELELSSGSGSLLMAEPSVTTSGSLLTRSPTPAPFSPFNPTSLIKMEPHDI
Chain of ETV6 (P41212 whole entry): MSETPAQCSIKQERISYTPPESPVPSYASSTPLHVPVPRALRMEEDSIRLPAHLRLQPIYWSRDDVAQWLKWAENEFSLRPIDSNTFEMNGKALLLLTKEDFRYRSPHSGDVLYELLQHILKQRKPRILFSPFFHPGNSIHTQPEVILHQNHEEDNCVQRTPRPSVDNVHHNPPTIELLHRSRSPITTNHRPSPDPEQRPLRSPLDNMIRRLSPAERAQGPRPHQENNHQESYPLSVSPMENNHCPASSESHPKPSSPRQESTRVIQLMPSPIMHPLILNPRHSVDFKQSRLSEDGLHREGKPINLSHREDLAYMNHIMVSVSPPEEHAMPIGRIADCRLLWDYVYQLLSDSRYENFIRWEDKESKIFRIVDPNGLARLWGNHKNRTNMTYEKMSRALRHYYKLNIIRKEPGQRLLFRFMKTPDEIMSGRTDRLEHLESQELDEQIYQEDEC
Chain of CRX (O43186 whole entry): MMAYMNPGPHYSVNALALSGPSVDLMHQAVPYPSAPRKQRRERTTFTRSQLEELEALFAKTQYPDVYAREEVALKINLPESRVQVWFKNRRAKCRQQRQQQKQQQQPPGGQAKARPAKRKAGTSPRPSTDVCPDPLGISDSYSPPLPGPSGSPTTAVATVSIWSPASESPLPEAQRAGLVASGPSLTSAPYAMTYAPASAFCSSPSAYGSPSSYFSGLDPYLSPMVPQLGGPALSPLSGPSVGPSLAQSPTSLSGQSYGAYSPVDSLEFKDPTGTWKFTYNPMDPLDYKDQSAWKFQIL
Chain of HSF1 (Q00613 whole entry): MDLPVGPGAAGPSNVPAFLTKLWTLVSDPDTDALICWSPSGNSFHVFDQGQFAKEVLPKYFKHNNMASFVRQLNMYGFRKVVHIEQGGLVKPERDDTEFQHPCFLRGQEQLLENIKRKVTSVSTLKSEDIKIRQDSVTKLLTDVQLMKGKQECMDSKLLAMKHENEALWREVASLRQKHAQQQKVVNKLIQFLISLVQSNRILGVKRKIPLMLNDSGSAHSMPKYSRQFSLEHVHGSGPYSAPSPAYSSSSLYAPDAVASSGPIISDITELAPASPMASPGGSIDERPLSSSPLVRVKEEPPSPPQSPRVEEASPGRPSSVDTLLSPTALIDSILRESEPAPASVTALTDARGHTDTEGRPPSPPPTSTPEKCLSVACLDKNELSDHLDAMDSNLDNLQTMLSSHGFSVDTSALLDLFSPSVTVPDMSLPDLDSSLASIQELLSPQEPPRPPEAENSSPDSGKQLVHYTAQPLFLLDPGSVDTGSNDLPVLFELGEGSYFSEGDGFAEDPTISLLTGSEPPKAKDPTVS

In the case of CTTAAT, the binding signal with FEV was 1.23 fold enrichment (6-mer frequency, TF over GST control); in the test with ETV5 it was 1.27 fold enrichment (6-mer frequency, TF over GST control); in the test with HSF1, 2.31 fold enrichment (6-mer frequency, TF over GST control); in the test with SPIC it was 1.32 fold enrichment (6-mer frequency, TF over GST control); in the test with ELF4, 1.33 fold enrichment (6-mer frequency, TF over GST control); with ELK4, 1.22 fold enrichment (6-mer frequency, TF over GST control). Also, the binding signal was 1.25 fold enrichment (6-mer frequency, TF over GST control) in the test with ETV2; 1.35 fold enrichment (6-mer frequency, TF over GST control) with ELF3; 3.69 fold enrichment (6-mer frequency, TF over GST control) with CRX; 1.29 fold enrichment (6-mer frequency, TF over GST control) with ETV1; 1.27 fold enrichment (6-mer frequency, TF over GST control) in the test with ERF; 1.4 fold enrichment (6-mer frequency, TF over GST control) with ETV3L. The binding signal in the test with ETS2 was 1.37 fold enrichment (6-mer frequency, TF over GST control); with SPDEF it was 1.25 fold enrichment (6-mer frequency, TF over GST control); with ETV7, 1.33 fold enrichment (6-mer frequency, TF over GST control); with ELF5 it was 1.25 fold enrichment (6-mer frequency, TF over GST control); with ETV3, 1.27 fold enrichment (6-mer frequency, TF over GST control); with ETV6 it was 1.25 fold enrichment (6-mer frequency, TF over GST control).
